Assay outcomes: PubChem BioAssay, National Center for Advancing Translational Sciences (NCATS)
MARV entry inh: qHTS for inhibitors of binding or entry into cells for Marburg Virus; Marburg virus pseudotyped entry inhibition, cell reporter; Potency, µM (highest dose often 37.8 µM), actives largely listed as inhibitors; 1.8% of 300,000 active; calls by dose curve; tested in HEK293 cells
HCMV antiviral: qHTS Assay for inhibitors of the human cytomegalovirus (HCMV) | HFF cells, HCMV-luciferase reporter, 72 h; hits give low values | activity change, negative = inhibition, % at 57.5 µM | 4.5% of 410,000 active | AID 1259415, 2018; in the data active = activity change below about -60%; inconclusive = no clear call, values can overlap the other calls; inactive = above about -39%
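Screen run at 2 compound doses on HFFs infected with reporter HCMV, MOI 1 PFU/cell. Luciferase activity from cell lysates at 72 h post infection gave inhibition relative to buffer-only and Salinomycin wells.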
FBPA Giardia inh: qHTS Assay for Inhibitors of Fructose-1,6-bisphosphate Aldolase from Giardia Lamblia; purified Giardia FBPA; Potency, µM (top dose mostly 59.6 µM), actives largely listed as inhibitors; 0.71% of 290,000 active; also: nearly all actives have a fitted effect of over 55% in size
Target sequence (A8B2U2 whole entry, looked up): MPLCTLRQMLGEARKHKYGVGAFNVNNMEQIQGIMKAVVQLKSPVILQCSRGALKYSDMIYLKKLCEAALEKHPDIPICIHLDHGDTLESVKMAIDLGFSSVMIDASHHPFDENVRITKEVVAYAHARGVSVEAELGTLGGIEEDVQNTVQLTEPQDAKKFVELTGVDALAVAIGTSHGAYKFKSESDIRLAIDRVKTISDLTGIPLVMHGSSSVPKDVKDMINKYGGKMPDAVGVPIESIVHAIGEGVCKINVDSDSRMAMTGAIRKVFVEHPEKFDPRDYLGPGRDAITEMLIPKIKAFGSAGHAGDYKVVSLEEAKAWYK
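Giardia FBPA (40 nM reagent) was preincubated 10 min at RT with compound (up to 57.5 uM final), then substrate plus GAPDH/TPI/NAD/arsenate coupling system with diaphorase/resazurin was added; resorufin fluorescence (525/598 nm) was read after 20 min.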
Lassa entry inh: qHTS for Inhibitors of binding or entry into cells for Lassa Virus | 1.2% of 300,000 active | Potency, µM (doses to about 37.9 µM), usual class: inhibitors | Lassa virus pseudotype entry inhibition, cell reporter | AID 540256, 2011; calls by dose curve; tested in HEK293 cells; also: nearly all actives have a fitted effect of over 50% in size
HCV inhibitor: qHTS Assay for Inhibitors of Hepatitis C Virus (HCV) | Huh7.5.1 HCVcc-Cre infection, luciferase reporter, 44 h | Potency, µM (titrated, usually from 41.8 µM), actives largely listed as inhibitors | 3.4% of 340,000 active
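Antiviral activity was scored by luciferase reporter output from cells infected with HCVcc-Cre (~0.5 moi) in presence of compound, 44 h infection period, cells seeded 1,000/well 4 h prior.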
FMDV inh: High Throughput Screening for Foot and Mouth Disease Virus Antivirals; AID 1159524, 2015; Potency, µM (doses to about 57.9 µM), actives largely listed as inhibitors; 1.2% of 410,000 active; FMDV antiviral cell-based qHTS; calls by dose curve; tested in HEK293T cells; also: read-out not given here; nearly all actives have a fitted effect of over 45% in size
Hits are given with their value; n = inactive; u = inconclusive; x = no result shown; ! = a repeat was not active; [ ] = remark or other dose. A selection: hits, their analogues and other compounds. The true share with any hit is near 8.3%. Unless noted, calls follow the shape of the dose curve; as a rule, active = well fitted curve in the direction sought with a large enough effect; inconclusive = small, poorly fitted or top-dose-only effect, or another doubt; inactive = no such curve, though single readings can be large; an effect the other way counts as inactive or inconclusive.

SMILES	MARV entry inh	HCMV antiviral	FBPA Giardia inh	Lassa entry inh	HCV inhibitor	FMDV inh
N#Cc1ccc(Oc2nc(C#N)cc(-c3ccccc3)n2)cc1	n	u	n	n	n	11.2µM
CCOC(=O)c1cnc2ccc(Cl)cc2c1N1CCN(C)CC1	n	n	n	n	n	x
C=CCOC(=O)C(C(C)=O)[C@@H](NC(=O)OC)c1cccc(F)c1 (some centres undefined)	n	x	x	x	x	x
OC(c1cc(C(F)(F)F)nc2c(C(F)(F)F)cccc12)C1CCCCN1 (centres undefined)	x	-99	n	x	u	u
COc1ccc(CCNC(=O)C2CCN(S(=O)(=O)c3cccs3)CC2)cc1OC	n	-95.6	n	n	n	n
Cc1ccc(NC(=O)C[n+]2cc(-c3ccccc3)n3c2CCC3)c(C)c1	n	u	n	n	n	n
NCCCCCCCCCCNCCCN	x	x	n	x	x	x
Clc1cccc(Nc2cc3c(cn2)ncn3Cc2ccco2)c1	x	n	x	x	x	x
COc1ccc(Cn2c(C(=O)O)c(CNCc3ccc(SC)cc3)c3ccc(OC)cc32)cc1	x	-91	x	u	x	u
CCn1c(=O)cc(OCC(=O)N2CCN(c3ccc(C(C)=O)cc3)CC2)c2ccccc21	n	n	x	n	x	n
Cc1ccc2nc(NC(=O)CSCC(=O)OCC(=O)c3ccccc3)sc2c1	u	n	n	5.8µM	n	u
Cc1cc(N/N=C/c2ccccc2Br)nc2ccccc12	u	n	n	n	u	n
COc1ccc(NC(=O)C2=C(C)Nc3nc(SCc4ccccc4)nn3C2c2cc(OC)ccc2OC)cc1 (centres undefined)	x	-81.8	x	u	x	n
Cc1ccc2[nH]c3c(=O)n(CC(=O)N(C)c4cc(Cl)ccc4C)ncc3c2c1	x	n	x	n	x	n
C=CCN1CC[C@]23c4c5ccc(O)c4O[C@H]2/C(=N/NC(=O)c2ccccc2)CC[C@@]3(O)[C@H]1C5	0.089µM!	-64	n	u	n	u
Clc1ccc2c(c1)nc1n2CCCC1	x	n	n	x	25µM	n
Cc1cc(NC(=O)c2c(F)cccc2F)n(-c2nc3ccccc3[nH]2)n1	u	-89	n	u	35µM	u
CCOC(=O)[C@]12CCCC=C1N(Cc1ccc(Cl)cc1Cl)C(=O)[C@H](CC(=O)NCc1cccc(C(F)(F)F)c1)C2	x	n	x	x	x	n
O=Cc1s/c(=N\S(=O)(=O)c2ccccc2)n(CCCCl)c1Cl	u	-108	n	u	4.5µM	7.9µM
CCOC(=O)C1(Cc2cccc(OC)c2)CCN(Cc2ccc(C)s2)CC1	5µM	n	n	4.5µM	u	u
COC(=O)/C=C/C(=O)Nc1cccc(C(F)(F)F)c1	u	-74.1	n	n	n	n
CN(CCOc1ccc(-c2ccn(S(=O)(=O)c3ccc(Cl)cc3)n2)cc1)c1ccccn1	n	n	n	u	1.1µM	u
COc1ccc(-c2nc(C)sc2CC(=O)O)cc1	u	-83	n	n	n	n
COc1ccc(C(C)n2c(C)c3c(C)nnc(C)c3c2C)cc1 (centres undefined)	u	-80.8!	n	n	u	n
CC(=O)OC1C[C@]2(C)C(C(C)=O)CCC2C2CCC3=CC(=O)CC[C@@]3(C)C12 (some centres undefined)	x	x	n	x	x	n
SMILES	MARV entry inh	HCMV antiviral	FBPA Giardia inh	Lassa entry inh	HCV inhibitor	FMDV inh
CCOC(=O)COc1ccc2c(C#N)c3ccccn3c2c1	n	n	5.61µM	n	n	n
Cc1ccc(S(=O)(=O)N2CCOCC2)cc1NC(=O)c1cc2ccccc2oc1=O	n	-101	x	n	n	n
CN1CCN(C(=O)CN(c2ccccc2)S(=O)(=O)N(C)C)CC1	u	u	n	u	n	n
C=C(C)C1CCC(C)=CC1c1c(O)cc(O)cc1CCCCC (centres undefined)	x	x	n	x	x	x
CC(=NNC(=S)Nc1ccccc1)c1ccccn1	x	-98	x	x	x	n
CCC(=O)N1c2ccc(S(=O)(=O)CCC(=O)Nc3ccc(Br)c(C)c3)cc2CC1C (centres undefined)	n	-71.6	x	n	x	n
CC[n+]1c(/C=C/c2ccc(OC)c(OC)c2)ccc2ccccc21	x	n	n	x	n	n
O=C1NC(=O)N(c2ccccc2)C(=O)/C1=C\C=C\c1ccccc1	n	n	n	n	u	13µM
CC(C)[C@H](NC(=O)c1ccc(C(C)(C)C)cc1)C(=O)N1CCN(Cc2ccc3c(c2)OCO3)CC1	u	u	x	u	11.2µM	u
O=C(CSc1nc2ccccc2c(=O)n1Cc1ccco1)NCCN1C(=O)CSC1=O	n	n	n	n	10µM	n
CCN1CCCC1CNC(=O)C1=C(OC)CC(N(C)C)=C(NC(C)=O)C1 (centres undefined)	n	x	x	x	x	x
Cc1ccc(C)c(NC(=S)N2CCN(S(=O)(=O)c3ccccc3)CC2)c1	n	-71	n	n	n	n
COc1ccc(CC(=O)Nc2ccc(-c3nnc(-c4ccccc4)o3)cc2)cc1OC	n	n	n	n	n	n
COc1ccc(CNC(=O)c2cc3c(=O)n4cccc(C)c4nc3s2)cc1	n	n	x	n	x	n
CC(C)C[C@@H](NC(=O)OC(C)(C)C)C(=O)N1O[C@]23C=C[C@]14C[C@@H](O)CC[C@]4(C)C2CC[C@]1(C)[C@@H]([C@H](C)/C=C/[C@H](C)C(C)C)CC[C@H]13 (some centres undefined)	x	n	x	x	x	x
COc1cc2ccccc2cc1C(=O)NC(=S)Nc1nnn(C)n1	n	n	u	n	n	n
O=C(c1ccccc1)c1cc([N+](=O)[O-])ccc1N1CCOCC1	u	u	n	n	n	n
O=C1CN(C(=O)CSc2nc(-c3ccccc3)cs2)c2ccccc2N1	u	-61	n	u	u	u
Cc1ccc(NC(=O)Cn2c(=O)n(-c3ccc(C)cc3)c(=O)c3ccc(C(=O)NCc4ccccc4Cl)cc32)cc1	n	-60.2	x	u	x	n
CC(=O)OC[C@@H]1O[C@@H](O/N=C2/C[C@@H](O)[C@@H](O)[C@@H]3[C@H]4C(=O)N(c5ccc(F)cc5F)C(=O)[C@@H]4CC[C@@H]23)[C@H](OC(C)=O)[C@H](OC(C)=O)[C@@H]1OC(C)=O	x	x	n[12.9 µM]	x	x	x
CN1C[C@]2(CCN3CCCC(C)(C)[C@@H]32)c2ccccc21	x	n	x	x	x	x
Cc1sc2ncnc(N3CCC(C(=O)N(C)CC(=O)Nc4ccccc4Cl)CC3)c2c1C	u	-78.8	n	10µM	x	22.4µM
O=C(/C=C/c1ccccc1)CC(=O)c1ccccc1O	n	n	n	n	11µM	n
